High-throughput results from PubChem.
Shiga toxin inh = blocks Shiga toxin action in Vero cells | 290,000 tested, 9.2% active | Vero cells, Shiga toxin protein synthesis inhibition reporter | inhibition, % at 38.7 µM; in the data active = inhibition mostly above about 28%, no sharp cut-off; inactive = mostly below about 43%; also: 0% is about no effect
FMDV antiviral = blocks foot and mouth disease virus. FMDV antiviral cell-based qHTS. Potency, µM (titrated, usually from 57.9 µM), for the others: at the highest dose activity change, negative = inhibition, most hits filed as inhibitors. 410,000 tested, 1.2% active. AID 1159524; calls by dose curve; tested in HEK293T cells; also: read-out not given here; potency is read from the fitted curve at half-maximal effect; % is scaled to controls: 0 for no effect and ±100 for the full control effect; nearly all actives have a fitted effect of over 45% in size
CHX counter = affects cycloheximide protein synthesis inhibition readout, counter-screen; cell reporter, cycloheximide protein synthesis inhibition counterscreen; max response, %; 300,000 tested, 12% active; AID 2314; in the data active = max response mostly above about 13%, no sharp cut-off; inactive = mostly below about 14%; also: read at 38.3 µM for the half of the compounds with a filed dose; 0% is about no effect
Sm TGR inh = blocks Schistosoma mansoni thioredoxin glutathione reductase. AID 485364. purified TGR, DTNB reduction, TNB absorbance 405 nm. 360,000 tested, 3% active. Potency, µM (highest dose often 114 µM), without a hit: at the top dose activity change, negative = inhibition, most hits filed as inhibitors; active = well fitted inhibition curve with a large enough effect; inconclusive = small, poorly fitted or top-dose-only effect; inactive = no such curve, though single readings can be large or run the other way; also: potency is read from the fitted curve at half-maximal effect; % is scaled to controls: 0 for no effect and ±100 for the full control effect; nearly all actives have a fitted effect of over 60% in size
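TGR 20 nM + NADPH 100 uM (dispensed conc.), cpd preinc 15 min RT; start with NADPH (500 uM addition) then DTNB (15 mM addition). Kinetic TNB absorbance, 405 nm filter. Four-parameter Hill fit across titration.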
The depositor's hits bear a star; [ ] = remark or other dose. This is a sample that favours compounds with a hit; in the whole collection about 12% have one here.

How did Cc1ccc(/C=C(\C#N)C(=O)NCC2CCCO2)o1 (stereo not drawn) do in these assays?
Shiga toxin inh: 30; FMDV antiviral: 30%; CHX counter: 1; Sm TGR inh: -12%

Results for NC(=O)c1ccccc1N/C=C/C(=O)c1ccccc1 ?
Shiga toxin inh: 56*; FMDV antiviral: 8%; CHX counter: 47*; Sm TGR inh: inconclusive

Results for Cc1cc(C)cc(NC(=S)NCc2cccnc2)c1 ?
Shiga toxin inh: -1; FMDV antiviral: 31%; CHX counter: -2; Sm TGR inh: inconclusive

How did CN(C)CCCn1c(-c2ccccc2)nc(=S)c2c1CCCC2 do in these assays?
Shiga toxin inh: 11; FMDV antiviral: 23%; CHX counter: -1; Sm TGR inh: 45µM*

How did Cc1ccc(-c2nnc(Nc3ccc(OCC(N)=O)cc3)c3ccccc23)cc1S(=O)(=O)N(C)C do in these assays?
FMDV antiviral: inconclusive; Sm TGR inh: -2%

Results for Cc1nc(C)c(CC(=O)N2CCOc3ccc(CN4CCOCC4)cc3C2)s1 ?
FMDV antiviral: -9%

What do the screens show for `Cc1c(C(=O)N(Cc2ccc(Cl)cc2)CC2CCCO2)oc2ccc(F)cc12` (stereo not drawn)?
FMDV antiviral: -9%; Sm TGR inh: 2%

How did O=C(Cc1ccc([N+](=O)[O-])cc1)NC1CCCCCC1 do in these assays?
Shiga toxin inh: 11; FMDV antiviral: -13%; CHX counter: 6; Sm TGR inh: -11%

What do the screens show for `CCc1ccc(O)c(-c2cc(C(=O)Nc3cccnc3)[nH]n2)c1`?
Shiga toxin inh: 93*; FMDV antiviral: -15%; CHX counter: 28*; Sm TGR inh: -2%

How did O=C(CSc1nccc(=O)[nH]1)c1c[nH]c2ccccc12 do in these assays?
Shiga toxin inh: 9; FMDV antiviral: 15%; CHX counter: -1; Sm TGR inh: -13%

Results for Cc1ccc(CSc2ccc3nnc(CCNS(=O)(=O)c4ccc(C)cc4)n3n2)cc1 ?
FMDV antiviral: 13%; Sm TGR inh: 2%

What do the screens show for `Cc1onc(-c2ccccc2Cl)c1-c1nc(-c2ccccn2)no1`?
Shiga toxin inh: -2; FMDV antiviral: -16%; CHX counter: 2; Sm TGR inh: 1%

How did CN(CCO)C(=O)c1cn(C2CCN(Cc3c(F)cccc3Cl)CC2)nn1 do in these assays?
FMDV antiviral: -11%

What do the screens show for `Cc1ccc(N(C)S(=O)(=O)c2nnc(NC(=O)c3ccco3)s2)cc1`?
Shiga toxin inh: -4; FMDV antiviral: -5%; CHX counter: -1; Sm TGR inh: inconclusive

Results for Cc1ccc(-c2nc3ccccc3[nH]2)cn1 ?
Shiga toxin inh: 32*; FMDV antiviral: 0%; CHX counter: 22*; Sm TGR inh: -2%

How did Cc1cc(C(=O)N/N=C/c2cccc([N+](=O)[O-])c2)c2ccccc2n1 do in these assays?
Shiga toxin inh: 15; FMDV antiviral: -29%; CHX counter: -3; Sm TGR inh: 5%

What do the screens show for `COc1ccc(Nc2oc(-c3ccc(F)cc3)nc2C#N)cc1`?
Shiga toxin inh: 73*; FMDV antiviral: 36%; CHX counter: 35*; Sm TGR inh: 2%

How did Cc1ccc(C)c(OCC(=O)O/N=C(\N)c2cccnc2)c1 do in these assays?
Shiga toxin inh: 49; FMDV antiviral: 17%; CHX counter: 19*; Sm TGR inh: 13%

Results for COc1cccc(NC(=O)C(C)n2c(=O)cc(C(F)(F)F)c3c(C)nn(C)c32)c1 (stereo not drawn) ?
FMDV antiviral: -28%; Sm TGR inh: -3%

How did CCS(=O)(=O)n1nc(-c2ccccc2)nc1N do in these assays?
Shiga toxin inh: -2; FMDV antiviral: 35%; CHX counter: -2; Sm TGR inh: inconclusive

How did N=c1c[n+](N2CCOCC2)[n-]o1 do in these assays?
Shiga toxin inh: -13; FMDV antiviral: 0%; CHX counter: -1; Sm TGR inh: 22µM*

What do the screens show for `CC1(C)NC(C(=O)O)Cc2c1[nH]c1ccccc21` (stereo not drawn)?
Shiga toxin inh: -1; FMDV antiviral: -14%; CHX counter: -1; Sm TGR inh: 40µM*

How did COc1ccc2nc(SCC(=O)Nc3ccc4c(c3)OCCO4)[nH]c2c1 do in these assays?
Shiga toxin inh: 80*; FMDV antiviral: inconclusive; CHX counter: 57*; Sm TGR inh: 6%

What do the screens show for `COCCNC(=O)C1Cc2c(ccc3ccccc23)O1` (stereo not drawn)?
Shiga toxin inh: 37; FMDV antiviral: 33%; CHX counter: 15*

What do the screens show for `COc1ccc(Nc2nc3c(S(=O)(=O)c4ccc(Br)cc4)nnn3c3ccsc23)c(OC)c1`?
FMDV antiviral: -18%; Sm TGR inh: 6%

What do the screens show for `CC(=O)c1cc2c(cc1NC(=O)CCCC(=O)O)OCO2`?
Shiga toxin inh: -11; FMDV antiviral: -19%; CHX counter: -4; Sm TGR inh: -15%

What do the screens show for `CC(=O)Oc1c(C)cc(Cl)cc1C(=O)Nc1ccc([N+](=O)[O-])cc1Cl`?
Shiga toxin inh: 128*; FMDV antiviral: -19%; CHX counter: 74*; Sm TGR inh: -2%

Results for COC(=O)C1CCN(C(=O)Cc2ccc(OC)c(OC)c2)CC1 ?
Shiga toxin inh: -2; FMDV antiviral: -23%; CHX counter: 6; Sm TGR inh: -1%

What do the screens show for `O=C(NCCc1ccncc1)Nc1cccc(Cl)c1`?
Shiga toxin inh: -15; FMDV antiviral: -1%; CHX counter: -2; Sm TGR inh: 1%

What do the screens show for `CC(=O)c1ccc(N2CCN(c3nc4c(S(=O)(=O)c5ccc(C)c(C)c5)nnn4c4ccc(Cl)cc34)CC2)cc1`?
FMDV antiviral: 0%; Sm TGR inh: 8%

How did CSc1nc(C)cc(Oc2ccc(=O)[nH]n2)n1 do in these assays?
Shiga toxin inh: -11; FMDV antiviral: -8%; CHX counter: 4; Sm TGR inh: 0%

What do the screens show for `COc1ccccc1NC(=O)c1ccc(-c2nc(COc3ccc(C)cc3)c(C)o2)cc1`?
FMDV antiviral: inconclusive; Sm TGR inh: 2%

What do the screens show for `CC(C)c1nnc(NC(=O)C2CCCO2)s1` (stereo not drawn)?
Shiga toxin inh: 1; FMDV antiviral: 19%; CHX counter: 13; Sm TGR inh: 0%

How did Cc1noc(C)c1S(=O)(=O)N1CCC(C(=O)N2CCN(c3ccc(F)cc3)CC2)CC1 do in these assays?
Shiga toxin inh: 2; FMDV antiviral: inconclusive; CHX counter: -3; Sm TGR inh: -22%

Results for COc1ccc(CCN2CC(C(=O)N(C)Cc3ccccn3)CCC2=O)cc1 (stereo not drawn) ?
FMDV antiviral: -13%

How did O=C(CSc1nnc(-c2cnccn2)n1Cc1ccco1)c1ccc(Cl)cc1 do in these assays?
Shiga toxin inh: -5; FMDV antiviral: -30%; CHX counter: -1; Sm TGR inh: 10µM*

How did Cc1cc(NC(=O)c2ccc(NC(=O)C(C)Oc3ccccc3)cc2)no1 (stereo not drawn) do in these assays?
Shiga toxin inh: 1; CHX counter: 9; Sm TGR inh: -10%

How did CCOc1ccccc1-c1nc(-c2ccc(C)nc2OC)no1 do in these assays?
Shiga toxin inh: 92*; FMDV antiviral: 45%; CHX counter: 44*; Sm TGR inh: 8%

What do the screens show for `CCOc1ccccc1NC(=O)C1C2C=CC(O2)C1C(=O)O` (stereo not drawn)?
Shiga toxin inh: 27; FMDV antiviral: 11%; CHX counter: 1; Sm TGR inh: 20µM*

How did COc1ccccc1CNC(=O)Cc1ccc(C)cc1 do in these assays?
Shiga toxin inh: 38; FMDV antiviral: 43%; CHX counter: 25*; Sm TGR inh: -1%

What do the screens show for `Cc1cccc(NC(=O)CCn2ccnc2C)c1`?
Shiga toxin inh: 50*; FMDV antiviral: 28%; CHX counter: 21*; Sm TGR inh: 22%
